# According to PubChem BioAssay (NCATS):
# Records with an inconclusive call do not appear. A call without a number means that no potency is given here. Calls of active or inactive are those of the source. The call rests on the fitted dose curve; in most records, active means well fitted inhibition curve with a large enough effect; inconclusive means small, poorly fitted or top-dose-only effect; inactive means flat fitted curve, though single readings scatter.
# What was measured:
# Test in all cases: qHTS profiling for inhibitors of Plasmodium falciparum proliferation (AID 504749); further: nearly all actives have a fitted effect of over 60% in size
# Conditions in all cases: P. falciparum in erythrocytes, SYBR Green DNA, 72 h; series mostly up to 28.7 µM
# 7G8 = system: 7G8
# Outline: (§1)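 P. falciparum-infected erythrocytes (0.3% parasitemia, 2.5% hematocrit) incubated with compound 72 h at 37 C, 5% CO2. Parasite DNA detected by SYBR Green after lysis, overnight at room temperature; normalised to 0.29 uM artemisinin and DMSO.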
# AA1029 = system: AA1029
# Outline: as §1
# AS120 = system: AS120
# Outline: as §1
# ATS189 = system: ATS189
# Outline: as §1
# ATS95 = system: ATS95
# Outline: as §1
# C2A = system: C2A
# Outline: as §1
# CP185 = system: CP185
# Outline: as §1
# CP191 = system: CP191
# Outline: as §1
# CP192 = system: CP192
# Outline: as §1
# CP194 = system: CP194
# Outline: as §1
# Potency means the concentration at half of the fitted maximal effect.
Structure (SMILES),Potency (7G8),Potency (AA1029),Potency (AS120),Potency (ATS189),Potency (ATS95),Potency (C2A),Potency (CP185),Potency (CP191),Potency (CP192),Potency (CP194)
CCC(C)(C)c1ccc(CC(C)CN2C[C@@H](C)O[C@@H](C)C2)cc1 (stereo partly specified),10 µM (active),inactive,inactive,inactive,inactive,inactive,inactive,inactive,inactive,inactive
CC[C@H](C)C(=O)O[C@H]1C[C@@H](C)C=C2C=C[C@H](C)[C@H](CC[C@@H]3C[C@@H](O)CC(=O)O3)[C@H]21,inactive,inactive,inactive,inactive,inactive,inactive,inactive,inactive,inactive,inactive
Cc1ncc([N+](=O)[O-])n1CCO,inactive,inactive,inactive,inactive,inactive,inactive,inactive,inactive,inactive,inactive
O=c1cc(O)c(Cl)c[nH]1,inactive,inactive,inactive,inactive,inactive,inactive,inactive,inactive,inactive,inactive
COc1cc([C@@H]2c3cc4c(cc3[C@H](O)[C@H]3COC(=O)[C@H]23)OCO4)cc(OC)c1OC,0.316 µM (active),11.2 µM (active),5.01 µM (active),3.55 µM (active),8.91 µM (active),–,–,3.55 µM (active),–,–
COC(=O)Nc1nc2ccc(Sc3ccccc3)cc2[nH]1,inactive,inactive,inactive,inactive,inactive,inactive,inactive,inactive,–,inactive
COc1cc(NCc2ccc3nc(N)nc(N)c3c2C)cc(OC)c1OC,0.0794 µM (active),1 µM (active),1 µM (active),0.282 µM (active),0.631 µM (active),0.631 µM (active),0.562 µM (active),0.251 µM (active),3.01 µM (active),2.69 µM (active)
O=P(O)(O)C(O)(Cc1cccnc1)P(=O)(O)O,inactive,inactive,inactive,inactive,inactive,inactive,inactive,inactive,inactive,inactive
CN(C)c1ccc(C(=C2C=CC(=[N+](C)C)C=C2)c2ccc(N(C)C)cc2)cc1,0.251 µM (active),0.355 µM (active),0.447 µM (active),0.282 µM (active),0.501 µM (active),0.355 µM (active),0.398 µM (active),0.178 µM (active),0.757 µM (active),0.953 µM (active)
CCCN[C@H]1CCc2nc(N)sc2C1,inactive,inactive,inactive,inactive,inactive,inactive,inactive,inactive,inactive,inactive
CN1CCN(c2c(F)cc3c(=O)c(C(=O)O)cn(CCF)c3c2F)CC1,inactive,inactive,inactive,inactive,inactive,inactive,inactive,inactive,inactive,inactive
O=S(=O)(O)CCS,inactive,inactive,inactive,inactive,inactive,inactive,inactive,inactive,inactive,inactive
CCOCC(O)COc1ccc(NC(=O)CC[S+](C)C)cc1 (stereo unspecified),inactive,inactive,inactive,inactive,inactive,inactive,inactive,inactive,inactive,inactive
Cn1nnc2c(C(N)=O)ncn2c1=O,inactive,inactive,inactive,inactive,inactive,inactive,inactive,inactive,inactive,inactive
C#CCN[C@@H]1CCc2ccccc21,inactive,inactive,inactive,inactive,inactive,inactive,inactive,inactive,inactive,inactive
CCn1cc(C(=O)O)c(=O)c2cc(F)c(N3CCNCC3)cc21,inactive,inactive,inactive,inactive,inactive,inactive,–,inactive,inactive,–
CC1=NN(c2ccccc2)C(=O)C1,inactive,inactive,inactive,inactive,inactive,inactive,inactive,inactive,inactive,inactive
S=P(N1CC1)(N1CC1)N1CC1,inactive,inactive,inactive,inactive,inactive,inactive,inactive,inactive,inactive,inactive
CC1=CC(=O)c2ccccc2C1=O,10 µM (active),inactive,inactive,inactive,inactive,–,inactive,inactive,inactive,inactive
Nc1[nH]c(=O)ncc1F,inactive,inactive,inactive,inactive,inactive,–,inactive,inactive,inactive,inactive
CNCC[C@H](Oc1cccc2ccccc12)c1cccs1,2.24 µM (active),7.08 µM (active),11.2 µM (active),–,7.94 µM (active),–,–,11.2 µM (active),–,–
CCOC(=O)c1ccc(C#Cc2ccc3c(c2)C(C)(C)CCS3)nc1,12.6 µM (active),inactive,inactive,–,inactive,–,–,–,inactive,inactive
COc1ccc(C(=O)CC(=O)c2ccc(C(C)(C)C)cc2)cc1,–,inactive,inactive,inactive,inactive,inactive,inactive,inactive,inactive,inactive
CNC(=O)c1cc(Oc2ccc(NC(=O)Nc3ccc(Cl)c(C(F)(F)F)c3)cc2)ccn1,1 µM (active),–,10 µM (active),–,–,–,–,–,10.7 µM (active),10.7 µM (active)
CCOC(=O)c1ccc(OC(=O)CCCCCN=C(N)N)cc1,3.55 µM (active),inactive,inactive,–,inactive,inactive,inactive,–,inactive,inactive

Structure (SMILES),Potency (7G8),Potency (AA1029),Potency (AS120),Potency (ATS189),Potency (ATS95),Potency (C2A),Potency (CP185),Potency (CP191),Potency (CP192),Potency (CP194)
CC(C)Cn1cnc2c(N)nc3ccccc3c21,–,inactive,inactive,inactive,inactive,inactive,inactive,inactive,inactive,inactive
CC(C)(Sc1cc(C(C)(C)C)c(O)c(C(C)(C)C)c1)Sc1cc(C(C)(C)C)c(O)c(C(C)(C)C)c1,–,inactive,inactive,inactive,inactive,inactive,inactive,inactive,inactive,inactive
Nc1ccc(S(=O)(=O)Nc2ccccn2)cc1,inactive,inactive,inactive,inactive,–,inactive,inactive,inactive,inactive,inactive
O=C(O)c1cn(C2CC2)c2cc(N3CCNCC3)c(F)cc2c1=O,3.16 µM (active),–,–,inactive,–,inactive,–,inactive,–,–
CC(C)(C)C(=O)OCOP(=O)(COCCn1cnc2c(N)ncnc21)OCOC(=O)C(C)(C)C,–,–,–,–,–,–,–,–,–,inactive
CCCc1nc(C)c2c(=O)[nH]c(-c3cc(S(=O)(=O)N4CCN(CC)CC4)ccc3OCC)nn12,7.08 µM (active),–,–,inactive,inactive,inactive,inactive,inactive,inactive,inactive
CCn1cc(C(=O)O)c(=O)c2cc(F)c(N3CCNCC3)nc21,–,–,–,inactive,inactive,inactive,inactive,inactive,inactive,inactive
COc1nc(N)nc2c1ncn2[C@@H]1O[C@H](CO)[C@@H](O)[C@@H]1O,–,inactive,inactive,inactive,inactive,inactive,inactive,inactive,inactive,inactive
CN1CCCC(n2nc(Cc3ccc(Cl)cc3)c3ccccc3c2=O)CC1 (stereo unspecified),12.6 µM (active),–,–,–,–,–,inactive,–,inactive,inactive
O=C(O)c1cc(=O)[nH]c(=O)[nH]1,–,inactive,inactive,inactive,inactive,inactive,inactive,inactive,–,inactive
CCCCOc1ccc(CC(=O)NO)cc1,1.78 µM (active),–,3.55 µM (active),–,3.55 µM (active),1.58 µM (active),3.98 µM (active),2.24 µM (active),4.05 µM (active),–
Cc1ccnc2c1NC(=O)c1cccnc1N2C1CC1,–,inactive,inactive,inactive,inactive,inactive,inactive,inactive,inactive,inactive
CCCCCCNC(=O)n1cc(F)c(=O)[nH]c1=O,5.01 µM (active),–,–,–,–,12.6 µM (active),–,–,–,–
COc1c(N2CCNC(C)C2)c(F)cc2c(=O)c(C(=O)O)cn(C3CC3)c12 (stereo unspecified),–,–,inactive,inactive,inactive,inactive,inactive,inactive,inactive,–
CCn1cc(C(=O)O)c(=O)c2cc(F)c(N3CCN(C)CC3)cc21,–,–,–,–,–,–,–,–,inactive,inactive
CCc1c2c(nc3ccc(OC(=O)N4CCC(N5CCCCC5)CC4)cc13)-c1cc3c(c(=O)n1C2)COC(=O)[C@]3(O)CC,–,inactive,inactive,inactive,inactive,inactive,inactive,inactive,inactive,inactive
O=c1oc2c(O)c(O)cc3c(=O)oc4c(O)c(O)cc1c4c23,2.82 µM (active),inactive,1.41 µM (active),–,–,–,inactive,inactive,–,–
CCOC(=O)[C@H](CCc1ccccc1)N[C@H]1CS[C@H](c2cccs2)CN(CC(=O)O)C1=O,–,inactive,–,inactive,inactive,inactive,inactive,inactive,inactive,inactive
COc1cccc(N(C)C(=S)Oc2ccc3c(c2)CCCC3)n1,–,inactive,–,inactive,inactive,inactive,inactive,–,inactive,–
N[C@@H](Cc1ccc(O)c(O)c1)C(=O)O,–,–,–,–,–,–,–,–,inactive,inactive
CN(Cc1cc(Br)cc(Br)c1N)C1CCCCC1,–,inactive,inactive,inactive,–,inactive,inactive,inactive,inactive,inactive
CC(N)C12CC3CC(CC(C3)C1)C2 (stereo unspecified),–,–,–,–,–,inactive,–,inactive,–,–
Oc1c(Cl)cc(Cl)c2cccnc12,6.31 µM (active),–,11.2 µM (active),8.91 µM (active),7.94 µM (active),–,11.2 µM (active),11.2 µM (active),inactive,–
COc1ccc(-c2ccc3cc(C(=O)O)ccc3c2)cc1C12CC3CC(CC(C3)C1)C2,–,inactive,inactive,inactive,–,inactive,inactive,inactive,inactive,inactive
CNNCc1ccc(C(=O)NC(C)C)cc1,–,inactive,inactive,inactive,inactive,inactive,inactive,–,inactive,inactive
